This is an account of results in PubChem BioAssay (NCATS).

Structures are written as SMILES. Results filed as inconclusive are left out. Active and inactive are the calls of the source. Calls follow the shape of the dose curve; as a rule, active = well fitted inhibition curve with a large enough effect; inconclusive = small, poorly fitted or top-dose-only effect; inactive = flat fitted curve, though single readings scatter.
Potency is read from the fitted curve at half-maximal effect.

The nature of the assay: qHTS for Inhibitors of Plasmodium falciparum (7G8) proliferation (AID 504316). Also: nearly all actives have a fitted effect of over 65% in size.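 As to activity change, negative = inhibition: 0% = DMSO vehicle and -100% = 0.29 µM artemisinin full kill.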 The note with it: P. falciparum 7G8 in erythrocytes, SYBR Green DNA, 72 h; series mostly up to 6.7 µM; activity change, negative = inhibition: at the top concentration. An excerpt: Plasmodium falciparum is a virulent malarial parasite that kills 1-2 million people worldwide each year. Malaria not only inflicts tremendous suffering and morbidity on the human population, but has dramatically influenced the course of civilization with profound sociological and economic implications (Shah, S. 2010). Transmitted by mosquitoes, the sporozoite form of the parasite enters the blood stream to infect hepatocytes, where they become merozoites that infect red blood cells (erythrocytes). Within erythrocytes, merozoites begin a […] cycle of growth and division, after which the parasite is released to infect new red blood cells. Gametocytes, which form within erythrocytes as well, circulate in the bloodstream and are ingested by the mosquito, thereby completing the life cycle (see CDC website). To profile malarial lines for differential chemical responses and to identify inhibitors of malarial growth, an assay that measures P. falciparum growth and replication within erythrocytes was employed. This assay uses a DNA binding fluorescent dye (SYBR Green) to detect parasite DNA following cell lysis. Because mature erythrocytes lack DNA, only Plasmodium-derived DNA is detected. The P. falciparum line cp250, derived from a malarial isolate from Cambodia, (Mu, J., et al. 2010) was added to the panel of lines, Dd2, HB3, 7G8 and GB4 in this study. Laboratory of Assay Development and Screening Technology [ADST] and NIH Chemical Genomics Center [NCGC] Boston University, Chemistry Department, Center for Chemical Methodology and Library Development [CMLD-BU] NIH National Institute of Allergy and Infectious Diseases [NIAID]
ADST Assay Protocol Summary: The 1536-well SYBR Green viability assay was based on the method of Bennett et al (2004) and described previously in 1536-well format (Yuan J., et al. 2009). For screening 3 ul culture medium was dispensed into 1536 well black clear bottom plates (Aurora Biotechnologies) using a Multidrop Combi (Thermo Fisher Scientific Inc.), 23 nL compounds in DMSO were added by a pin transfer (Cleveland, P.H. and Koutz, P.J, 2005) using a pin tool-based delivery system (Kalypsys), and 5 ul of erythrocytes infected with P. falciparum one of five lines (cp250, Dd2, HB3, 7G8 or GB4, 0.3% parasitemia, 2.5% hematocrit final concentration) were added. The plates were incubated at 37C in a humidified incubator in 5% CO2 for 72 h, and 2 ul lysis buffer (20 mM Tris HCl, 10 mM EDTA, 0.16% saponin, 1.6% triton X, 10X SYBR Green I (supplied as 10,000X final concentration by Invitrogen) was added to each well. The plates were mixed for 25 sec with gentle shaking and incubated overnight at room temperature in the dark. The following morning, fluorescence intensity at 485(14) nm excitation and 535(25) nm emission wavelengths was measured on an EnVision (Perkin Elmer) plate reader. Plate reads were normalized relative to the control inhibitor (0.29 uM artemisinin) and vehicle (DMSO) wells present on each plate and then corrected by an algorithm using vehicle-only control plates at the beginning and end of the compound plate stack. References Shah, S. (2010). The Fever: how malaria has ruled humankind for 500,000 years. New York, Sarah Crichton Books. CDC web site, http://www.cdc.gov/malaria/about/biology/index.html Mu, J., Myers, R.A., Jiang, H., Liu, S., Ricklefs, S., Waisberg, M., Chotivanich, K., Wilairatana, P., Krudsood, S., White, N.J., et Plasmodium falciparum genome-wide scans for positive selection, recombination hot spots and resistance to antimalarial drugs Nature Genetics 2010, 42, pp 268-271 Bennett TN, Paguio, M., Gligorijevic, B., Seudieu, C., Kosar, A. D., Davidson, E., and Roepe, P. D. Novel, rapid, and inexpensive cell-based quantification of antimalarial drug efficacy Antimicrobial Agents Chemother. 2004, 48(5): pp 1807-10 Yuan J, Johnson RL, Huang RL, Wichterman J, Jiang HY, Hayton K, Fidock DA, Wellems TE, Inglese J, Austin CP, Su XZ. […]
For orientation: Quantitative high-throughput screening tests each substance at several concentrations.
On to `O=C1C=CC2(OCCCO2)C(Br)=C1CO`, for which the “activity change, negative = inhibition” value is -15.7% (inactive).
Turning to `C=CCN1C=C2C(=O)C(C)(OC(=O)c3cnc4ccccc4n3)C(=O)C=C2C=C1/C=C/COC` (stereo not given), the “activity change, negative = inhibition” value is 4.3% (inactive).
Consider `COC(=O)[C@@H]1[C@@H](C)N(Cc2ccccc2)C(=O)N[C@H]1c1cccc(C(F)(F)F)c1`, for which the “activity change, negative = inhibition” value was -0.371% (inactive).
`COC(=O)CC=C[C@@H](C)[C@H](OC)c1cc(F)ccc1Br`: the “activity change, negative = inhibition” value is -14.5% (inactive).
On the same count and under the same terms, with `COC(=O)CCCC1=CC2=C(c3ccccc3)C(=O)C(C)(OC(=O)C3CCCC3)C(=O)C2=CN1CCc1c[nH]c2ccccc12` (stereo not given) the figure was -17.7% (inactive).
Same read-out and setting: next, `COC(=O)C1=C(C)N(Cc2ccco2)C(=O)N[C@@H]1c1ccco1`: 2.2% (inactive).
For the compound `COc1ccc(-c2nc3c(c4c2C[C@H](c2ccccc2)OC4)CN(S(=O)(=O)c2ccc(C#N)cc2)CC3)c(C)c1`, the Potency is 1.51 µM (active).
Consider `COC(=O)C1=C(C(=O)OC)[C@@H]2N(Cc3ccccc3)c3ccccc3[C@@]23C[C@@H](C(=O)OC)N(S(=O)(=O)c2ccc([N+](=O)[O-])cc2)C3=N1`, for which the Potency was 1.69 µM (active).
As for `COC(=O)CCCC1=CC2=CC(=O)C(C)(OC(=O)c3cccs3)C(=O)C2=CN1Cc1ccccc1` (stereo not given), the “activity change, negative = inhibition” value is 1.62% (inactive).
As to `CCC(=O)N1C2=C(c3ccccc3[C@@H]1CC(=O)Nc1ccc3ccccc3c1)[C@@H]1C(=O)N(c3ccccc3)C(=O)[C@@H]1[C@H](C)C2`, the Potency is 1.9 µM (active).
Still for that read-out and setting: with `C=CCNC(=O)N1C2=NC(C(=O)OC)=C(C(=O)OC)[C@@H]3N(Cc4ccccc4)c4ccccc4[C@]23C[C@H]1C(=O)OC` the figure was 1.51 µM (active).
On to `COC(=O)CCCC1=CC2=CC(=O)C(C)(OC(=O)CCc3ccccc3)C(=O)C2=CO1` (stereo not given), for which the “activity change, negative = inhibition” value is -13.3% (inactive).
As for `CCCCS(=O)(=O)N1C2=NC(C(=O)OC)=C(C(=O)OC)[C@@H]3N(Cc4ccccc4)c4ccccc4[C@]23C[C@H]1C(=O)OC`, the Potency was 1.51 µM (active).
Consider `CC#CCN1c2ccccc2[C@]23C[C@@H](C(=O)OC)N(C(=O)c4cccs4)C2=NC(C(=O)OC)=C(C(=O)OC)[C@H]13`, for which the “activity change, negative = inhibition” value was 4.87% (inactive).
Turning to `COC(=O)N1C(/C=C/c2ccc3c(c2)OCO3)=Cc2ccccc2C1CC(C)=O` (stereo not given), the Potency was 2.69 µM (active).
On to `COC(=O)N1C(/C=C/C=C/c2ccc(OC)cc2)=Cc2ccccc2C1CC(C)=O` (stereo not given), for which the Potency is 1.51 µM (active).
Regarding `CC1(OC(=O)C2CCCC2)C(=O)C=C2C=C(c3ccsc3)N(CCc3c[nH]c4ccccc34)C=C2C1=O` (stereo not given), the “activity change, negative = inhibition” value was -1.88% (inactive).
With `COC(=O)C1=C(C(=O)OC)[C@@H]2N(Cc3ccccc3)c3ccccc3[C@@]23C[C@@H](C(=O)OC)N(S(=O)(=O)c2ccc4c(c2)OCCN4C)C3=N1`, the Potency is 1.9 µM (active).
On to `CCN1C(=O)N[C@H](c2ccc(Br)cc2)C(C(=O)OC)=C1C`, for which the “activity change, negative = inhibition” value is 6.41% (inactive).
The same measure, in the same setting: next, `COCC(=O)N1CCc2nc(COc3ccccc3)c3c(c2C1)CO[C@@H](C)C3`: -5.48% (inactive); `C=CCN1c2ccccc2[C@]23C[C@@H](C(=O)OC)N(S(=O)(=O)c4ccc(Br)cc4)C2=NC(C(=O)OC)=C(C(=O)OC)[C@H]13`: -7.68% (inactive).
As to `COC(=O)C1=C(C(=O)OC)[C@@H]2N(Cc3ccccc3)c3ccccc3[C@@]23C[C@@H](C(=O)OC)N(S(=O)(=O)c2ccc(C(F)(F)F)cc2)C3=N1`, the Potency is 0.478 µM (active).
On the same count and under the same terms, next, `COC(=O)C1=C(C(=O)OC)[C@@H]2N(C)c3ccc(OC)cc3[C@@]23C[C@@H](C(=O)OC)N(S(=O)(=O)c2ccc([N+](=O)[O-])cc2)C3=N1`: 1.51 µM (active).
For `CCN(CC)CCCN1C=C2C(=O)C(C)(OC(=O)CCC(=O)OC)C(=O)C(Br)=C2C=C1c1ccc(OC)cc1` (stereo not given), the “activity change, negative = inhibition” value was -3.04% (inactive).
With `CC1COc2ccccc2C1=O` (stereo not given), the Potency was 1.69 µM (active).
Regarding `COC(=O)C1=C(C(=O)OC)[C@@H]2Nc3ccccc3[C@@]23C[C@@H](C(=O)OC)N(C(=O)c2ccco2)C3=N1`, the “activity change, negative = inhibition” value is -12.5% (inactive).
Same read-out and setting: next, `COC(=O)c1ccccc1S(=O)(=O)N1CCc2nc(-c3ccccc3)c3c(c2C1)CO[C@@H](C)C3`: -26.3% (inactive); `COC(=O)C1=C(C(=O)OC)[C@@H]2N(C)c3ccccc3[C@@]23C[C@@H](CO)N(C(=O)c2cc(C)oc2C)C3=N1`: -23.1% (inactive); `CCOC(=O)CN1C(=O)N[C@@H](c2cccc(C(F)(F)F)c2)[C@@H](C(=O)OC)[C@H]1C`: 5.91% (inactive).
In the case of `COc1cc2c(cc1OC)[C@@H]1O[C@](CCCCN3C(=O)c4ccccc4C3=O)(C2)OC2=C1C(=O)CCC2`, the Potency was 1.69 µM (active).
Regarding `COCCN1C(=O)N[C@@H](c2cccc(F)c2)C(C(=O)OC)=C1C`, the “activity change, negative = inhibition” value was -2.13% (inactive).
In the case of `COC(=O)[C@H]1[C@H](CCc2ccccc2)NC(=O)N(Cc2ccccc2)[C@@H]1C`, the “activity change, negative = inhibition” value is -0.515% (inactive).
For `CC(=O)OC[C@H]1O[C@H](C#Cc2ccc(C)cc2C)C=C[C@H]1OC(C)=O`, the Potency is 1.69 µM (active).
As to `COC(=O)CCC(=O)OC1(C)C(=O)C2=CN(CCCCO)C(c3ccc(OC)cc3)=CC2=C(Br)C1=O` (stereo not given), the “activity change, negative = inhibition” value is -2.58% (inactive).
In the case of `CCCNC(=O)N1C2=NC(C(=O)OC)=C(C(=O)OC)[C@@H]3Nc4ccccc4[C@]23C[C@H]1C(=O)OC`, the “activity change, negative = inhibition” value was 2.27% (inactive).
Take `COC(=O)CCCC1=CC2=C(c3ccccc3)C(=O)C(C)(OC(=O)C3CCCC3)C(=O)C2=CN1C1CCCC1` (stereo not given): the “activity change, negative = inhibition” value is -3.08% (inactive).
Same read-out and setting: with `C=CC1=C2C=C(C3CC3)N(Cc3ccco3)C=C2C(=O)C(C)(OC(=O)c2ccco2)C1=O` (stereo not given) the figure was 1.12% (inactive); with `CC(=O)C1=C(C)N(Cc2ccccc2)C(=O)N[C@H]1c1ccco1`, -5.33% (inactive).
Consider `CCCCC1=CC2=CC(=O)C(C)(OC(=O)CC)C(=O)C2=CN1CCc1ccc(Br)cc1` (stereo not given), for which the “activity change, negative = inhibition” value was -11% (inactive).
Consider `COC(=O)C1=C(C(=O)OC)[C@@H]2N(Cc3ccccc3)c3ccccc3[C@@]23C[C@@H](C(=O)OC)N(S(=O)(=O)c2ccc(C#N)cc2)C3=N1`, for which the Potency was 1.9 µM (active).
